The source of these data is PubChem BioAssay (NCATS).

Several values for one entry are separate records, joined by “and”; a condition that tells them apart may be missing. Equal entries are not always repeated. Results filed as inconclusive are left out. Activity calls are given as the source filed them. Unless noted, the call rests on the fitted dose curve; in most records, active means well fitted curve in the direction sought with a large enough effect; inconclusive means small, poorly fitted or top-dose-only effect, or another doubt; inactive means no such curve, though single readings can be large; an effect the other way counts as inactive or inconclusive.

The target of test [1] is Calcium and integrin-binding protein 1 (Homo sapiens) (UniProt Q99828). The test is described as follows: Primary qHTS for Identification of Calcium Integrin Binding Protein 1 (CIB1) Competitor (AID 1508620).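 Further: GST tagged CIB1 binding a fluorescein labelled alphaIIb integrin peptide tracer; top concentration of the series differs between compounds.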 The settings on record: CIB1-GST / FITC-alphaIIb peptide fluorescence polarization; series mostly up to 57.7 µM. In short, it runs like this:
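CIB1-GST (1 uM final) and compound incubated 15 min at room temperature before adding FITC-alphaIIb peptide tracer (100 nM final). Competition for binding read by fluorescence polarization (ex 480, em 540) after another 15 min at room temperature.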

A short description of test [2]: Primary qHTS for small molecule stabilizers of the endoplasmic reticulum resident proteome: Secreted ER Calcium Modulated Protein (SERCaMP) assay (AID 1508630). Further: potency means the concentration at half of the fitted maximal effect. The note with it: SH-SY5Y GLuc-SERCaMP (Gaussia luciferase released on ER calcium loss) secretion, thapsigargin, luminescence; series mostly up to 38.4 µM. In short, it runs like this:
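The SH-SY5Y reporter protocol was run at 3 concentrations up to 38.3 uM (primary) or 11 concentrations (follow-up): 16 h compound, 100 nM thapsigargin for 4 h, then extracellular luciferase luminescence.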

Test [3] has as its target Cytochrome P450 2D6 (Homo sapiens) (UniProt P10635). The test is described as follows: Cytochrome P450 family 2 subfamily D member 6 (CYP2D6) small molecule antagonists: luciferase biochemical (cell-free) qHTS assay (AID 1645840; active means well fitted curve in the direction sought with a large enough effect in the repeat runs; an effect the other way counts as inactive or inconclusive; further: nearly all actives have a fitted effect of over 55% in size; further: potency means the concentration at half of the fitted maximal effect). The settings on record: P450-Glo CYP2D6 enzyme, luciferin luminescence, 1 h; series mostly up to 57.4 µM. In short, it runs like this: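 P450-Glo CYP2D6 system: proluciferin substrate converted by enzyme to luciferin, read by luminescence proportional to activity. Enzyme-substrate mix with compound 10 min at room temperature, then NADPH regeneration 1 h before detection reagent.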

Test [4] can be described thus: A High-Content qHTS Against Drug Library for the Identification of Small Molecules that Inhibit DYT1 Early Onset Primary Dystonia-Associated Cell Pathology (AID 1645839; calls by dose curve). The note with it: HEK293 Flp-In EGFP-delE TorsinA, punctate imaging, 48 h; series mostly up to 46.1 µM. In short, it runs like this: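 High-content imaging quantified EGFP-TorsinA mislocalization in HEK293-derived cells inducibly expressing DYT1 mutant torsinA, after 48 h exposure to compound given together with tetracycline induction. Cell count served as a toxicity channel alongside %pathology.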

Test [5] is described as follows: Counterscreen qHTS for small molecule stabilizers of the endoplasmic reticulum resident proteome: GLuc-NoTag assay (AID 1508627).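 Further: SH-SY5Y cells given compound then 100 nM thapsigargin to empty ER calcium.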 The settings on record: Gaussia luciferase NoTag secretion counterscreen, luminescence, thapsigargin 100 nM for final 4 h; series mostly up to 76.4 µM. The gist of the method: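 Counterscreen line: SH-SY5Y-GLuc-NoTag cells, treated with compound 19 hr before a 4 hr, 100 nM thapsigargin calcium depletion. Secreted Gaussia luciferase in the medium was measured by luminescence after coelenterazine was added (0.07x final), with cells unlysed.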

A short description of test [6]: Confirmatory qHTS for small molecule stabilizers of the endoplasmic reticulum resident proteome: Secreted ER Calcium Modulated Protein (SERCaMP) assay (AID 1508628). Further: nearly all actives have a fitted effect of over 40% in size. The note with it: SERCaMP secreted luciferase ER calcium/proteostasis reporter; series mostly up to 76.3 µM. The gist of the method:
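GLuc-SERCaMP-expressing SH-SY5Y cells, pretreated 16 h with compound, are challenged with thapsigargin to empty ER calcium stores; after 4 h, coelenterazine is added directly to the medium and luminescence is imaged.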

Chain of Cytochrome P450 2D6 (Homo sapiens) (P10635 whole entry, looked up): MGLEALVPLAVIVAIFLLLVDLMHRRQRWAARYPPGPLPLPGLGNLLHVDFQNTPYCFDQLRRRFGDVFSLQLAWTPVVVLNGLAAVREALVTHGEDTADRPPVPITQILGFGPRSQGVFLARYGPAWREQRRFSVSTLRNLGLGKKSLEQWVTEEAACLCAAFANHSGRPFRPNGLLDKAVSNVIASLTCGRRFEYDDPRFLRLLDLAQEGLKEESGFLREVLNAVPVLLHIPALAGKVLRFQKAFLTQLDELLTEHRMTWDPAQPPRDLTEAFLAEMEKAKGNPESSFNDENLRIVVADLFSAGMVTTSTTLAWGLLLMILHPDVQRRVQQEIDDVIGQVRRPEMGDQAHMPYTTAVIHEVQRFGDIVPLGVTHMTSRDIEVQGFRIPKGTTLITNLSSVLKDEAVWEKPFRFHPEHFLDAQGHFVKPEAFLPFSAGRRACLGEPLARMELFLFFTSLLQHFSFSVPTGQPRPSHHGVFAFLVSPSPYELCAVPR
Chain of Calcium and integrin-binding protein 1 (Homo sapiens) (Q99828 whole entry, looked up): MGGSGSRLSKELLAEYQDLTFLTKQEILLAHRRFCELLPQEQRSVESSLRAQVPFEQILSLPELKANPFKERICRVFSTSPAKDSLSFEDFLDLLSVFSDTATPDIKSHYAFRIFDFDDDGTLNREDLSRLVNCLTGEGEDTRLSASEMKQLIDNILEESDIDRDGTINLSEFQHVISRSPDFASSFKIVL

For the compound `CC(=O)Oc1cc2c(s1)CCN(C(C(=O)C1CC1)c1ccccc1F)C2` (stereo not given), the Potency entry in test [1] and in test [2] was “inactive” each time. Also, the Potency in test [3] is 11 µM (active) and 10.7 µM (active).

With `O=C(O)CCc1nc(-c2ccccc2)c(-c2ccccc2)o1`, the Potency result in test [1], in test [4] and in test [3] was “inactive” throughout.

For the compound `COc1ccc2c(Oc3ccc(NC(=O)c4c(C)n(CC(C)(C)O)n(-c5ccccc5)c4=O)nc3)ccnc2c1`, the Potency result in test [1], in test [2] and in test [3] was “inactive” each time.

Take `COc1cc2ncnc(-n3nc(-c4ccccn4)nc3N)c2cc1OC`: the Potency entry in test [1] and in test [2] was “inactive” each time. In addition, in test [3], the Potency was 7.56 µM (active).

Regarding `Cc1nc(N)sc1-c1ccnc(Nc2ccc(N3CCOCC3)cc2)n1`, the Potency entry in test [1], in test [2] and in test [3] was “inactive” throughout.

Turning to `O=C1Nc2ccc(Cl)cc2C(C#CC2CC2)(C(F)(F)F)O1` (stereo not given), the Potency result in test [1] and in test [2] was “inactive” throughout. For the same compound, in test [3], the Potency is 16.9 µM (active).

Turning to `Cc1cccc(Nc2nc(-c3ccncc3)cs2)c1`, the Potency entry in test [1] is “inactive”. In addition, the Potency in test [3] is 0.849 µM (active).

Regarding `COc1ccc2cccc(CCNC(C)=O)c2c1`, the Potency result in test [1] and in test [4] was “inactive” in each case.

Turning to `O=C(NC1CCOCC1)c1ccc(-c2cc(-c3cn[nH]c3-c3ccccn3)ccn2)cc1`, the Potency result in test [1], in test [2] and in test [3] was “inactive” in each case.

On to `COc1cccc2c1CCCC2CCCN1CCN(C2CCCCC2)CC1` (stereo not given), for which the Potency entry in test [1] and in test [2] was “inactive” in each case. In test [3], the Potency is 2.13 µM (active).

In the case of `CN[C@@H](C)C(=O)N[C@H]1CN(C(=O)CC(C)C)CC[C@H]2CC[C@@H](C(=O)NC(c3ccccc3)c3ccccc3)N2C1=O`, the Potency entry in test [1], in test [2] and in test [3] was “inactive” each time.

Turning to `COc1ccc2cc(-c3nc(-c4ccc(S(C)=O)cc4)[nH]c3-c3ccncc3)ccc2c1` (stereo not given), in test [1], the Potency entry was “inactive”. Moreover, the Potency in test [3] is 3.38 µM (active).

Regarding `O=C(O)CCC1CCC(c2cc(F)ccc2F)(S(=O)(=O)c2ccc(Cl)cc2)CC1` (stereo not given), the Potency result in test [1], in test [2] and in test [3] was “inactive” throughout.

In the case of `COCCOc1nc(-c2ccc(Cl)c(Cl)c2)n(-c2ccc(NC(=O)CCl)cc2)n1`, the Potency entry in test [1] is “inactive”. Further, the Potency in test [3] is 0.756 µM (active).

For the compound `CC(C)n1nc(-c2ccc3oc(N)nc3c2)c2c(N)ncnc21`, the Potency result in test [1], in test [2] and in test [3] was “inactive” each time.

With `Cc1cnc(C(=O)O)c[n+]1[O-]`, the Potency result in test [1] and in test [3] was “inactive” throughout.

Take `CN(C)c1cc(NC(=O)CNC(C)(C)C)c(O)c2c1C[C@@H]1C[C@H]3[C@H](N(C)C)C(=O)C(C(N)=O)=C(O)[C@@]3(O)C(=O)C1=C2O`: the Potency entry in test [1] and in test [4] was “inactive” in each case.

In the case of `CCn1cc(C(=O)O)c(=O)c2ccc(C)nc21`, the Potency result in test [1], in test [4] and in test [3] was “inactive” each time.

As for `NC(=O)c1cccc(-c2cc(Nc3ccc(OC(F)(F)F)cc3)ncn2)c1`, the Potency result in test [1] and in test [2] was “inactive” in each case. The Potency in test [3] was 26.8 µM (active).

For `CCc1ccc(OCc2ccccc2C(=O)Nc2ccc3nc(C)cc(N)c3c2)cc1`, the Potency entry in test [1] and in test [2] was “inactive” each time. The Potency in test [3] was 0.213 µM (active).

For `O=C(O)Cc1cccc2ccccc12`, the Potency result in test [1], in test [4] and in test [3] was “inactive” in each case.

For `CCOC(=O)C1=C(N)Oc2ccc(Br)cc2C1C(C#N)C(=O)OCC` (stereo not given), the Potency entry in test [1] and in test [2] was “inactive” each time. Besides, in test [3], the Potency is 13.5 µM (active) and 16.9 µM (active) and 23.9 µM (active).

Turning to `CC1(C)Cc2c(sc(NC(=S)NC(=O)c3ccccc3)c2C(=O)O)CO1`, the Potency entry in test [1], in test [2] and in test [3] was “inactive” in each case.

Consider `O=c1ccn([C@@H]2O[C@H](CO)[C@H](O)[C@H]2O)c(=O)[nH]1`, for which the Potency result in test [5] and in test [6] was “inactive” each time. The Potency in test [2] was 1.68 µM (active).

Take `NC(=O)NN=Cc1ccc([N+](=O)[O-])o1`: the Potency result in test [2] was “inactive”.

Regarding `Cn1c(N2CCCCS2(=O)=O)nc(C(=O)NCc2ccc(F)cc2)c(O)c1=O`, the Potency result in test [1], in test [2] and in test [3] was “inactive” throughout.
